{"source": "PubChem BioAssay (NCATS)", "note": "Records with an inconclusive call do not appear. A call without a number means that no potency is given here. Active and inactive are the calls of the source. The call rests on the fitted dose curve; in most records, active means well fitted inhibition curve with a large enough effect; inconclusive means small, poorly fitted or top-dose-only effect; inactive means flat fitted curve, though single readings scatter. Potency means the concentration at half of the fitted maximal effect.", "data": [{"system": "C2A", "assay": "qHTS profiling for inhibitors of Plasmodium falciparum proliferation (AID 504749); further: nearly all actives have a fitted effect of over 60% in size", "conditions": "P. falciparum in erythrocytes, SYBR Green DNA, 72 h; series mostly up to 28.7 µM", "procedure,_shortened": "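Quantitative HTS: compounds pinned into medium, infected erythrocytes added (0.3% parasitemia, 2.5% hematocrit), 72 h culture at 37 C under 5% CO2. Saponin/Triton lysis with SYBR Green I, overnight RT, then fluorescence read.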", "values": [{"smiles": "CCCCCCCCCCCCCCCCOP(=O)([O-])OCC[N+](C)(C)C", "Potency": "inactive"}, {"smiles": "O=C1OC(c2ccc(O)cc2)(c2ccc(O)cc2)c2ccccc21", "Potency": "inactive"}, {"smiles": "Oc1ccc(Cl)cc1Sc1cc(Cl)ccc1O", "Potency": "inactive"}, {"smiles": "CN(C(=O)CN(CCO)CC(=O)N(C)C(C)(C)Cc1ccccc1)C(C)(C)Cc1ccccc1", "Potency": "inactive"}, {"smiles": "O=C(N/N=C/c1ccccc1O)c1ccncc1", "Potency": "11.2 µM (active)"}, {"smiles": "c1ccc(OCc2ccc(CCCN3CCOCC3)cc2)cc1", "Potency": "inactive"}, {"smiles": "N[C@H](Cc1c[nH]c2ccccc12)C(=O)O", "Potency": "inactive"}, {"smiles": "CC(C)NC[C@@H](O)COc1cccc2ccccc12", "Potency": "inactive"}, {"smiles": "CCCCCCCCCCOCC(O)CN", "note": "(stereo unspecified)", "Potency": "inactive"}, {"smiles": "CCN1CCCC1=O", "Potency": "inactive"}, {"smiles": "C[C@@H]1CN(CCCn2c3ccccc3c3ccccc32)C[C@H](C)N1", "Potency": "11.2 µM (active)"}, {"smiles": "Cc1cccc(C)c1NC(=O)CN1CCN(CCCC(c2ccc(F)cc2)c2ccc(F)cc2)CC1", "Potency": "inactive"}, {"smiles": "Cc1ccc(C(=O)C(C)CN2CCCCC2)cc1", "note": "(stereo unspecified)", "Potency": "inactive"}, {"smiles": "O=C1OCCN1/N=C/c1ccc([N+](=O)[O-])o1", "Potency": "inactive"}, {"smiles": "CCN1CCC[C@H]1CNC(=O)c1c(OC)ccc(Br)c1OC", "Potency": "inactive"}, {"smiles": "Cc1ccc(O)c2ncccc12", "Potency": "inactive"}]}]}
